The structures appear in SMILES notation. “And” between values parts separate entries of the source, which are not always exact repeats. Equal entries are not always repeated. Records with an inconclusive call do not appear. Values without a mark were called inactive. The source made the active and inactive calls. The call rests on the fitted dose curve; in most records, active means well fitted activation curve with a large enough effect; inconclusive means small, poorly fitted or top-dose-only effect; inactive means no such curve, though single readings can be large or run the other way. Square brackets hold non-standard residues; d marks the D form. Peptide text beside a SMILES is read from it. ξ: configuration not given here. ξTyr(βOH) = NC(C(=O)O)C(O)c1ccc(O)cc1
Potency means the concentration at half of the fitted maximal effect.

Sequence of Cellular tumor antigen p53 (Homo sapiens) (P04637 whole entry, looked up): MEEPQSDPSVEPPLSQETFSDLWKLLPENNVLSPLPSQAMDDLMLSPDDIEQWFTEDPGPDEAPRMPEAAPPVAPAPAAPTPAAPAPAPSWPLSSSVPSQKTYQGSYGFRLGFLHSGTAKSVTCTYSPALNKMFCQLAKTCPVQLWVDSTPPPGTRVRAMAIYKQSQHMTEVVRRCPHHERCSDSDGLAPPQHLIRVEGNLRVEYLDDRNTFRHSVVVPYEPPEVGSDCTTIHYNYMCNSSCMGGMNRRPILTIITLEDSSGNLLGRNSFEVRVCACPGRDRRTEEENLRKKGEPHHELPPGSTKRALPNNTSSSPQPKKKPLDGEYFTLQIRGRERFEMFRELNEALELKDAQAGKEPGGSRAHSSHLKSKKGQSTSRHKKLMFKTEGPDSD

In this experiment the target is Cellular tumor antigen p53 (Homo sapiens) (UniProt P04637). The experiment is described as follows: Primary qHTS for small molecule compounds that upregulate eGFP-tagged delta133p53alpha (in N-terminal) cells. (AID 2060322). Further: nearly all actives have a fitted effect of over 75% in size.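 On activation: series mostly up to about 56 µM; 0% = DMSO vehicle and 100% = reference activator.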 The settings on record: NCI-H358 eGFP-delta133p53alpha fluorescence, 24 h; activation: stronger effect = higher value. Summed up:
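NCI-H358 cells pre-induced 24 h with 10 ng/ml doxycycline for eGFP-delta133p53alpha, plated dox-free and exposed 24 h at 37C to titrated compounds. Fixed, Hoechst-stained; gated GFP peak intensity by laser scanning cytometry, normalized to DMSO (0%) and 57.5 uM 5-azacytidine (100%).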
Turning to `CCN(CCN(C)C)C(=O)CNCc1cc(C(N)=O)ccn1`, the activation is -3.67%.

Take `COc1cc(/C=C/C(=O)OC2CC(C)=C(C(=O)O)/C2=C/CO[C@@H]2O[C@H](CO)[C@@H](O)[C@H](O)[C@H]2O)ccc1O` (stereo not given in full): the activation is -8.93%.

In the case of `CN1CCN(C(c2ccccc2)c2ccccc2)CC1`, the activation is 14.2% and -0.955%. The same measure, in the same setting: as for `CC1(C)O[C@H]2CC(=O)OC[C@@]23C1=C(O)C(=O)[C@]1(C)C3CC[C@@]2(C)[C@H](c3ccoc3)OC(=O)[C@H]3O[C@]321` (stereo not given in full), the figure is -13%; as for `NC(N)=NC(=O)c1cnn(-c2cccc3ncccc23)c1C1CC1`, 25%.

As for `O=C(CSc1nc2ccccc2c(=O)n1-c1ccccc1)Nc1ccc2c(c1)CCC2`, the activation is 5.67%. The same measure, in the same setting: as for `CC1(C)CC[C@]2(C(=O)O)CC[C@]3(C)C(=CCC4[C@@]5(C)CC[C@H](O)C(C)(C)C5CC[C@]43C)C2C1` (stereo not given in full), the figure is -0.763%; as for `CC1(C)CC[C@]2(C(=O)O[C@@H]3O[C@H](CO)[C@@H](O)[C@H](O)[C@H]3O)CC[C@]3(C)C(=CCC4[C@@]5(C)CC[C@H](O[C@@H]6O[C@H](C(=O)O)[C@@H](O[C@@H]7O[C@H](CO)[C@@H](O)[C@H](O)[C@H]7O)[C@H](O)[C@H]6O)C(C)(C)C5CC[C@]43C)C2C1` (stereo not given in full), -26.7%. `C[C@@]12C(=O)N(c3ccc(C(=O)Nc4cccc5cccnc45)cc3)C(=O)[C@@H]1[C@@H]1C=C[C@H]2C1`: the activation is 18.3%.

For the compound `COC1=CC(=O)C=C(C)C12Oc1c(Cl)c(OC)cc(OC)c1C2=O` (stereo not given), the activation is 1.53%. On the same count and under the same terms, as for `O=C1CCC=CC1(O)C(=O)OCc1ccccc1O[C@@H]1O[C@H](CO)[C@@H](O)[C@H](O)[C@H]1O` (stereo not given in full), the figure is 15.3%; as for `O=C(O)c1ccnc(-c2cc(C(=O)NCCc3ccccc3)ccn2)c1`, 4.47%; as for `O=C(c1ccccc1)c1c(O)cc(O)cc1O[C@@H]1O[C@H](CO)[C@@H](O)[C@H](O)[C@H]1O`, -13%. With `C[C@@H]1CN(Cc2ccccc2)C[C@H]1c1nc2c(cnn2C2CCOCC2)c(=O)[nH]1`, the activation is 18.8%. On the same count and under the same terms, then `COC(=O)C(C)C1CCC2(C)C(=O)C=CC(C)(O)C2C1O` (stereo not given), with 26%; and `CC(=O)O[C@H]1C[C@H](OC(C)=O)[C@]2(C)[C@H](CC[C@@]34O[C@@H]3C3=C(C)C(=O)O[C@@H]3C[C@H]42)C1(C)C`, with 4.46%. Same read-out and setting: then `C[C@@H](c1ccccc1)N(C(N)=NC#N)c1cccc2ncccc12`, with 2.33%.

On to `CC(=O)OCC(=O)Nc1cc(C#N)cc(NC(=O)COC(C)=O)c1Cl`, for which the activation is 2.33%. Same read-out and setting: then `CC(C)C1NC(=O)CNC(=O)C2CCCN2C(=O)C(Cc2c[nH]c3ccccc23)NC(=O)CNC(=O)C(C(O)c2ccc(O)cc2)NC(=O)CNC1=O` (stereo not given) (cyclo(G[ξTyr(βOH)]GWPGV); configuration not given here), with -9.92%; and `CC1(CO)CCCC2(C)C1C(OC(=O)c1ccccc1)CC1C(=O)OCC12O` (stereo not given), with -20.6%; and `CC1(C)CC[C@]2(C(=O)O)CC[C@]3(C)C(=CCC4[C@@]5(C)CC[C@H](O[C@H]6O[C@H](C(=O)O)[C@@H](O)[C@H](O[C@@H]7O[C@H](CO)[C@H](O)[C@H](O)[C@H]7O)[C@H]6O)C(C)(C)C5CC[C@]43C)[C@@H]2C1` (stereo not given in full), with -5.36%. With `CC1=C2C(=O)C=C(CO)C2C2OC(=O)C(CS(=O)(=O)O)C2C(OC(=O)Cc2ccc(O)cc2)C1` (stereo not given), the activation was -22.1%. On the same count and under the same terms, as for `COC(=O)C1=CO[C@@H](O[C@@H]2O[C@H](CO)[C@@H](O)[C@H](O)[C@H]2O)[C@H]2[C@@H]1[C@H](O)C[C@]2(C)O`, the figure is 3.57%; as for `C=C1C(=O)OC[C@H]2C(C(=O)O)=CC3CC(C)(C)C[C@@]132` (stereo not given in full), 13.4%; as for `COc1c(O[C@@H]2O[C@H](CO)[C@@H](O)[C@H](O)[C@H]2O)c(CCC(=O)O)cc2ccoc12`, -7.63%. For the compound `CC1CCC2C(C)(C)C(O)CCC2(C)C12Cc1c(O)cc3c(c1O2)CN(C(CCC(N)=O)C(=O)O)C3=O` (stereo not given), the activation was -13.7%. Take `COc1ccccc1-c1c[nH]c2ncc(-c3cncc(C(=O)N(C)C)c3)cc12`: the Potency is 21.3 µM (active). As to `COc1ccc(/C=C/C(=O)O[C@@H]2[C@@H](O[C@@H]3O[C@H](CO)[C@@H](O)[C@H](O)[C@H]3O)[C@@H](O)[C@H](O[C@H]3C4C=CO[C@@H](O[C@@H]5O[C@H](CO)[C@@H](O)[C@H](O)[C@H]5O)C4[C@@]4(CO)O[C@@H]34)O[C@H]2C)cc1` (stereo not given in full), the activation is -9.92%. Same read-out and setting: then `COc1ccnc2[nH]cc(C(=O)C(=O)N3CCN(C(=O)c4ccccc4)CC3C)c12` (stereo not given), with -3%; and `CC(=O)c1c(C)cc(O[C@@H]2O[C@H](CO)[C@@H](O)[C@H](O)[C@H]2O)cc1O`, with -9.92%. The same measure, in the same setting: as for `CC(CCC1C(C(=O)O)=CC(=O)CC1(C)C)O[C@@H]1O[C@H](CO)[C@@H](O)[C@H](O)[C@H]1O` (stereo not given in full), the figure is -11.5%; as for `CC1=C2CC(O)(C(C)(C)O)C(O[C@@H]3O[C@H](CO)[C@@H](O)[C@H](O)[C@H]3O)CC(C)C2CC1=O` (stereo not given in full), -3.05%; as for `CCCC(=O)Nc1cccc(NC(=O)c2ccccc2Br)c1`, -11.7%. Turning to `O=C(c1ccc(Cl)cc1)N1CCN(c2ccnc3cc(Cl)ccc23)CC1`, the activation was -3%. The same measure, in the same setting: as for `COC(=O)[C@H](Cc1ccc([N+](=O)[O-])cc1)NC(=O)c1cccc2ccccc12`, the figure is 11.5%. Take `C/C=C1\[C@H](O[C@@H]2O[C@H](CO)[C@@H](O)[C@H](O)[C@H]2O)OC=C(C(=O)O)[C@H]1CC(=O)OCCc1ccc(O)cc1`: the activation was 0.763%. Still for that read-out and setting: as for `Cc1cc(CNC(=O)c2cc(C(=O)NCc3ccc(F)c(C)c3)ncn2)ccc1F`, the figure is 1.67%; as for `COC1CC(O[C@H]2CC[C@@]3(C)C(=CC[C@]4(O)C3[C@H](O)[C@@H](O)[C@]3(C)[C@@H]([C@H](C)O)CC[C@@]34O)C2)OC(C)C1OC1CC(OC)C(OC2CC(OC)C(OC3OC(C)C(OC4OC(CO)C(O)C(O)C4O)C(OC)C3O)C(C)O2)C(C)O1` (stereo not given in full), -4.58%. The same measure, in the same setting: as for `COc1ccc(/C=C/C(=O)O[C@H]2[C@@H]3C=CO[C@@H](O[C@@H]4O[C@H](CO)[C@@H](O)[C@H](O)[C@H]4O)[C@@H]3[C@@]3(CO)O[C@@H]23)cc1O`, the figure is -2.29%. Regarding `NC[C@H]1CCC[C@@H](CNC(=O)[C@@H](Cc2c[nH]c3ccccc23)NC(=O)N2CCC3(C=Cc4ccccc43)CC2)C1`, the activation was 3%.
